Source: PubChem BioAssay (NCATS)
Inconclusive results are not listed. Activity calls are given as the source filed them. Unless noted, calls follow the shape of the dose curve; as a rule, active = well fitted curve in the direction sought with a large enough effect; inconclusive = small, poorly fitted or top-dose-only effect, or another doubt; inactive = no such curve, though single readings can be large; an effect the other way counts as inactive or inconclusive.

Tests used:
[1] = AP1 Signaling Pathway (AID 357; active = well fitted curve in either direction with a large enough effect, not every such curve was filed as active;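 also: ME-180 reporter cells stimulated with EGF at its EC50 level; % is scaled to controls: 0 for no effect and ±100 for the full control effect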); settings: ME-180 AP-1-bla reporter, EGF-induced, beta-lactamase ratio, 5 h; at 7.69 µM (top of the series) unless noted
Outline: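 Beta-lactamase reporter under AP-1 response element, ME-180 background. Stimulus: EC50 EGF. Compound exposure 5 h, 37 °C. Detection: CCF4, 2.5 h RT, 460/530 nm. Values: AC50 from titration.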

[2] = target: Cytochrome P450 1A2 (Homo sapiens) (UniProt P05177); experiment: p450-cyp1a2 (AID 410; calls by dose curve; also: potency is read from the fitted curve at half-maximal effect;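 as to activity change, negative = inhibition: -100% = full effect of reference inhibitor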)
Outline: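 Human CYP1A2 (20nM) demethylated Luciferin-ME at its Km (100uM) in 100mM KPO4. After 10 min compound preincubation, NADPH regeneration ran the reaction 60 min at room temperature. Luciferin was read by luminescence, normalized to 57 uM furafylline.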

[3] = NFAT Signaling Pathway (AID 444; active = well fitted curve in either direction with a large enough effect, not every such curve was filed as active;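 also: carbachol stimulus at about its EC50 of 1 µM final; % is scaled to controls: 0 for no effect and ±100 for the full control effect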); settings: Jurkat NFAT-bla M1, carbachol, beta-lactamase ratio, 5 h; at 7.69 µM (top of the series) unless noted
Outline: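 Jurkat cells carrying an NFAT-driven β-lactamase reporter and co-transfected muscarinic M1 receptor were treated with compound plus carbachol (1 uM final, an EC50 level) for 5 h at 37 °C. CCF4 loading followed for 1 h at RT; 460/530 nm ratio gave %activity.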

[4] = Stat Signaling Pathway (AID 446; active = well fitted curve in either direction with a large enough effect, not every such curve was filed as active;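 also: ME-180 cervical cancer cells given 40 pM IL-6 alongside compound; SIE-controlled beta-lactamase reporter measured as 460/530 nm FRET emission ratio; % is scaled to controls: 0 for no effect and ±100 for the full control effect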); settings: ME-180 SIE beta-lactamase reporter, IL-6 stimulated, 5 h; at 7.69 µM (top of the series) unless noted
Outline: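 Reporter line: ME-180 cervical carcinoma, SIE-beta-lactamase. Treatment: compound with 40 pM IL-6, 5 hrs, 37 C, in low-serum OPTI-MEM with 10 mM HEPES pH 7.3. Detection: 460/530 nm fluorescence.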

[5] = target: Glucocorticoid receptor (Homo sapiens) (UniProt P04150); experiment: GR-GFP Redistribution (AID 450;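 active = compounds whose dose series gives a full or clear partial fitted curve of increased nuclear translocation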; also: potency is read from the fitted curve at half-maximal effect); settings: U2OS GR-GFP nuclear translocation, laser cytometry, 2 h
[6] = target: Glucocorticoid receptor (Homo sapiens) (UniProt P04150); experiment: GR-EFC Redistribution (AID 451; calls by dose curve; also: potency is read from the fitted curve at half-maximal effect); settings: CHO-K1 GR-EFC translocation, beta-gal luminescence, 2 h
Outline: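 CHO-K1 cells stably expressing nuclear-localized β-gal enzyme acceptor and GR fused C-terminally to the enzyme donor fragment; ligand-driven nuclear translocation restores β-gal by complementation. Compounds titrated up to 46 uM final, 2 h at 37 °C; luminescence read.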

[7] = target: Mitogen-activated protein kinase 10 (Mus musculus) (UniProt Q61831); experiment: JNK3 AlphaScreen Assay (AID 530; active = well fitted curve in either direction with a large enough effect, not every such curve was filed as active;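 also: kinase came from lysate of stimulated human HepG2 cells; signal reports phosphorylation of biotinylated GST-cJun 1-79 at Ser73 with 10 µM ATP; % is scaled to controls: 0 for no effect and ±100 for the full control effect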)
Outline: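 JNK3 came from HepG2 lysates pre-activated with IL-1beta and TNF-alpha and phosphorylated biotinylated GST-cJun (1-79) at 10 uM ATP, pH 7.6, room temperature. Compounds were titrated. AlphaScreen signal used anti-phospho-cJun (Ser73) antibody.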

[8] = target: 3',5'-cyclic-AMP phosphodiesterase 4B (Homo sapiens) (UniProt Q07343); experiment: qHTS Assay for Inhibitors of PDE-IV (AID 607; active = well fitted activation curve with a large enough effect in the main read-out, with a control signal flat, not every such curve was filed as active; also: % of control where 0% means no effect)
Outline: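 Cell-based read-out of cAMP via a modified cyclic nucleotide-gated channel and membrane potential dye (535/590 nm) in HEK293 cells expressing PDE4 endogenously. Compounds tested up to 22.9 uM final; 100 uM RO 20-1724 reference.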

[9] = target: Guanine nucleotide-binding protein G(i) subunit alpha-1 (Homo sapiens) (UniProt P63096); experiment: qHTS Assay for Inhibitors of RGS12 GoLoco Motif Activity (Green Fluorophore) (AID 879);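 also: 0% = labeled peptide with Gαi1 and full inhibition = labeled peptide alone without protein; negative values mean loss of peptide binding seen as reduced polarization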
Outline: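 Fluorescence polarization assay: 50 nM Gαi1 with 10 nM FITC-labeled RGS12 GoLoco peptide in 10 mM Tris pH 7.5, 150 mM NaCl, 0.1 mM GDP, 0.05% NP40, 10 min at room temperature with compound.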

[10] = qHTS Assay for Identification of Small Molecule Agonists for Thrombopoietin (TPO) Signaling Pathway (AID 917); also: % is scaled to controls: 0 for no effect and ±100 for the full control effect
Outline: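 IL-3-dependent murine pro-B Ba/F3 cells, stably transfected with human TPO receptor and GpIIb-promoter luciferase, are incubated 24 hrs at 37 C with test compound and 26 pM TPO; luciferase signal is read after 10 min at room temperature.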

[11] = target: Muscarinic acetylcholine receptor M1 (Rattus norvegicus) (UniProt P08482); experiment: qHTS Assay for Antagonists of Acetylcholine Muscarinic M1 Receptor: Measurement of IP-One Response (AID 944); also: nearly all actives have a fitted effect of over 75% in size
Outline: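 CHO cells expressing rat M1 receptor, recovered overnight, were pre-incubated 10 min with compound, then stimulated 30 min with carbachol at EC80 (200 nM) in LiCl-containing buffer, pH 7.4. IP1 accumulation was read by HTRF (620/665 nm).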

[12] = target: Pyruvate kinase PKM (Homo sapiens) (UniProt P14618); experiment: qHTS Assay for Activators of Human Muscle Pyruvate Kinase (AID 954; active = well fitted curve in the direction sought with a large enough effect, not every such curve was filed as active;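 also: 0% = uninhibited enzyme and -100% = no enzyme or full thiadiazolimine inhibition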)
Outline: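 Human PKM2 activity is measured as ATP generation, detected by luciferase-coupled luminescence. The enzyme (0.1 nM) acts on 0.5 mM PEP and 0.1 mM ADP for 1 h at ambient temperature; data are normalized to uninhibited and full-inhibition wells.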

[13] = target: Alpha-galactosidase A (Homo sapiens) (UniProt P06280); experiment: Counterscreen for Glucocerebrosidase Inhibitors: qHTS Assay for Human alpha-Galactosidase at pH 4.5 (AID 992); also: 0% is about no effect
Outline: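 Quantitative HTS: compounds tested from 0.7 nM up to 77 uM against 2 nM enzyme with 80 uM 4-MU alpha-D-galactopyranoside. The 20 min room-temperature reaction is stopped with 1M NaOH/1M glycine, pH 10.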

[14] = target: alpha-glucosidase (Oryza sativa, rice) (UniProt Q653V4); experiment: Counterscreen for Glucocerebrosidase Inhibitors: qHTS Assay for Rice alpha-Glucosidase at pH 5.0 (AID 997);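 also: 0% = full activity with enzyme and -100% = basal without enzyme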
Outline: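 Rice alpha-glucosidase (4 nM final) with 400 uM 4-methylumbelliferyl-alpha-D-glucopyranoside in citrate buffer pH 5.0, 20 min at room temperature, stopped at pH 10; fluorescence 365/440 nm, compounds 0.7 nM–77 uM, AC50 from Hill fits.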

[15] = target: Muscarinic acetylcholine receptor M1 (Rattus norvegicus) (UniProt P08482); experiment: qHTS Assay for Antagonists of Acetylcholine Muscarinic M1 Receptor: Kinetic Measurement of Intracellular Calcium Response (AID 943);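 also: Fluo-4 calcium signal as peak divided by basal fluorescence over 4 min; nearly all actives have a fitted effect of over 75% in size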
Outline: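 CHO cells stably expressing rat M1 were loaded with no-wash Fluo-4 dye for 1 h at 37C, pre-incubated 10 min with compound, then challenged with EC80 carbachol (100 nM final); kinetic calcium read 4 min, peak/basal ratio.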

[16] = target: Pyruvate kinase (Leishmania mexicana) (UniProt Q27686); experiment: qHTS Validation Assay for Inhibitors of Leishmania Mexicana Pyruvate Kinase (AID 945);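 also: 0% = DMSO only neutral control wells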
Outline: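 Substrate mix (0.5 mM PEP, 0.1 mM ADP, 7 mM MgCl2, 50 mM KCl, pH 7.2 imidazole) received compound by pin tool, then 0.2 nM LmPYK E451W. After 1 h at room temperature, PKLight was added and luminescence measured.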

[17] = target: Cytochrome P450 3A4 (Homo sapiens) (UniProt P08684); experiment: qHTS Assay for Activators of Cytochrome P450 3A4 (AID 885); also: nearly all actives have a fitted effect of over 65% in size
Outline: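 Signal was normalized against complete inhibition by 57 uM ketoconazole. The reaction used 20nM CYP3A4 with 25uM Luciferin-PPXE, 10-min compound preincubation and a 60-min NADPH-supported step at RT.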

[18] = qHTS Assay for Identification of Small Molecule Antagonists for NFkB Signaling Pathway (AID 895; active = well fitted inhibition curve with a large enough effect in the signal ratio, with a control signal flat, not every such curve was filed as active; the % refers to the signal ratio; also: potency is read from the fitted curve at half-maximal effect)
Outline: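 NFkB-bla ME-180 cervical carcinoma cells with beta-lactamase reporter under NFkB response element; compounds added, then TNF alpha at 10 pM final (EC50), 5 h at 37 C. LiveBLAzer substrate 2 h, room temperature; emission 460/530 nm at 405 nm excitation.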

[19] = target: Cytochrome P450 2C9 (Homo sapiens) (UniProt P11712); experiment: qHTS Assay for Inhibitors and Substrates of Cytochrome P450 2C9 (AID 883); also: potency is read from the fitted curve at half-maximal effect; nearly all actives have a fitted effect of over 60% in size
Outline: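 Human CYP2C9 (10nM) hydroxylated Luciferin-H (100uM, at its KM) to luciferin in 25mM KPO4. Compound was preincubated 10 min at 37C, then NADPH regeneration started a 60 min reaction at 37C. Luminescence was read after detection reagent, normalized to 57uM sulphaphenazole.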

[20] = target: Cytochrome P450 3A4 (Homo sapiens) (UniProt P08684); experiment: qHTS Assay for Inhibitors and Substrates of Cytochrome P450 3A4 (AID 884); also: potency is read from the fitted curve at half-maximal effect; nearly all actives have a fitted effect of over 50% in size
Outline: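 20 nM human CYP3A4 with 25 uM Luciferin-PPXE (at KM) in 200 mM KPO4, preincubated 10 min with compound; NADPH regeneration started a 60 min RT reaction. Luciferin detected by luminescence, normalized to 57 uM ketoconazole as full inhibition.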

[21] = target: Cytochrome P450 2C19 (Homo sapiens) (UniProt P33261); experiment: qHTS Assay for Inhibitors and Substrates of Cytochrome P450 2C19 (AID 899); also: % is scaled to controls: 0 for no effect and ±100 for the full control effect; nearly all actives have a fitted effect of over 60% in size
Outline: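 Human CYP2C19 (5nM) with Luciferin-H EGE at 10uM (its KM) in 50mM KPO4 was preincubated with compound for 10 min at 37C. NADPH regeneration started a 60 min 37C reaction. Luciferin was read by luminescence, normalized to 57uM ketoconazole.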

[22] = qHTS Assay for Identification of Small Molecule Antagonists for Thrombopoietin (TPO) Signaling Pathway (AID 918); settings: TPO-dependent cell signaling reporter, antagonist mode; also: potency is read from the fitted curve at half-maximal effect; nearly all actives have a fitted effect of over 60% in size
Outline: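 Murine Ba/F3 cells stably expressing human TPO receptor and a Glycoprotein IIb promoter–luciferase reporter were IL-3-starved overnight, treated with compounds plus TPO (26 pM final, its EC50) for 24 hrs at 37 C, then read by luminescence.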

Chain of 3',5'-cyclic-AMP phosphodiesterase 4B (Homo sapiens) (Q07343 whole entry, looked up): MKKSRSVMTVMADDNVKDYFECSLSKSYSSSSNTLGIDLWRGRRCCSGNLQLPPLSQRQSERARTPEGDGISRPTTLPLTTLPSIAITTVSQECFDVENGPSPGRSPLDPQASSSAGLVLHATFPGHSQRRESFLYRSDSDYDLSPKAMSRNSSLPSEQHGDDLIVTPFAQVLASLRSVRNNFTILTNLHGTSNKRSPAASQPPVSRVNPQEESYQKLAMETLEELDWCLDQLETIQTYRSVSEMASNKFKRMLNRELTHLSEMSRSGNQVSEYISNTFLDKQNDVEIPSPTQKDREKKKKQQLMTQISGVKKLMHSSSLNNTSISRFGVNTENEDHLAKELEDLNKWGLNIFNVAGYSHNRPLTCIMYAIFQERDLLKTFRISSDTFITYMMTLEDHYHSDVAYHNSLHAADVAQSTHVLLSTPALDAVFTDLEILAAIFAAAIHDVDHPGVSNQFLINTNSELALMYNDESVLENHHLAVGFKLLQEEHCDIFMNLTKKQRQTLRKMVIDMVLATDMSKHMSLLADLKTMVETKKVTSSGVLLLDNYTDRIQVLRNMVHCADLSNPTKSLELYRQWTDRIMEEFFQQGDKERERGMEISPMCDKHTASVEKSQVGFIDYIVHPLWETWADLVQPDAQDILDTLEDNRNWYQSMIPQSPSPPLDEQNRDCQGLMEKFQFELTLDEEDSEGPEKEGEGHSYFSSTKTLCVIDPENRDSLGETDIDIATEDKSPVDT
Chain of Cytochrome P450 1A2 (Homo sapiens) (P05177 whole entry, looked up): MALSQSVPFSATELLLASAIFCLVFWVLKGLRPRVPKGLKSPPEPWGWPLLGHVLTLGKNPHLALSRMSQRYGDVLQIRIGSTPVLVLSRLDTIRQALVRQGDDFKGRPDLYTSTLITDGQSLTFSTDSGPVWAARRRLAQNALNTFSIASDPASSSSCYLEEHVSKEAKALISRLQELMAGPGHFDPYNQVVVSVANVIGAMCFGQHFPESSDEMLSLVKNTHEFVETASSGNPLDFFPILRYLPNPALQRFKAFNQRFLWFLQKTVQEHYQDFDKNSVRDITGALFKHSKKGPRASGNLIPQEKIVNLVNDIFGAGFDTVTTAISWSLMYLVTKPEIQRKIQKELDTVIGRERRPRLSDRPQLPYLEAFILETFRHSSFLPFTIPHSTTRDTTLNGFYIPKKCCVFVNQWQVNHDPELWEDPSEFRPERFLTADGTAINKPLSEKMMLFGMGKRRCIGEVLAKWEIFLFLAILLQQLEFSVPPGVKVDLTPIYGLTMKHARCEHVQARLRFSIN
Chain of Pyruvate kinase PKM (Homo sapiens) (P14618 whole entry, looked up): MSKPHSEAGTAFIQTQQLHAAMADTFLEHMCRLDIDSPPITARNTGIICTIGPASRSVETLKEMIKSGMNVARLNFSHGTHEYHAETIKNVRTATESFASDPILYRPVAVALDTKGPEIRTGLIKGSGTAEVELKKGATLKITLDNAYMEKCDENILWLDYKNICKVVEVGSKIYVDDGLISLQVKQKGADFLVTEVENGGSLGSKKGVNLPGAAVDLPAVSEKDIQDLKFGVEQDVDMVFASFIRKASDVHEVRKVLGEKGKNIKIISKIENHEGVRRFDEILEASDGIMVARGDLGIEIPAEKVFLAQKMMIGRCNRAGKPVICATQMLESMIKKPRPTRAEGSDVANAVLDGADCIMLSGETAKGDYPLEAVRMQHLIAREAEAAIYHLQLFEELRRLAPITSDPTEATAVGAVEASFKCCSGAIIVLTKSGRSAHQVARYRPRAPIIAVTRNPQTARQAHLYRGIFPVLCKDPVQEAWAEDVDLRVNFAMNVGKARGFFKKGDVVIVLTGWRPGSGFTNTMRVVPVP
Chain of Cytochrome P450 3A4 (Homo sapiens) (P08684 whole entry, looked up): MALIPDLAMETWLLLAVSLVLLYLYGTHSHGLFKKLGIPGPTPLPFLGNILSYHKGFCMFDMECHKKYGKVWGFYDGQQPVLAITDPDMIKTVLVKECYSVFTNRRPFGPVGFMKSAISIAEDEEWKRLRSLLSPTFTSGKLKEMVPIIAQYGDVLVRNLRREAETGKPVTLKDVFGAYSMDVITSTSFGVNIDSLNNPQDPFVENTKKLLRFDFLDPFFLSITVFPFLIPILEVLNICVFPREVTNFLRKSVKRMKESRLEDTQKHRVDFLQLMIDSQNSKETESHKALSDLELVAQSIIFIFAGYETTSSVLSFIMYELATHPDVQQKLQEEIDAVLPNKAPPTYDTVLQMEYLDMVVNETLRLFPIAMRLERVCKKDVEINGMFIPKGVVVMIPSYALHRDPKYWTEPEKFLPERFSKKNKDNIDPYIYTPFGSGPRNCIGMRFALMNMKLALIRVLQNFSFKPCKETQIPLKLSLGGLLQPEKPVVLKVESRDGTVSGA
Chain of Muscarinic acetylcholine receptor M1 (Rattus norvegicus) (P08482 whole entry, looked up): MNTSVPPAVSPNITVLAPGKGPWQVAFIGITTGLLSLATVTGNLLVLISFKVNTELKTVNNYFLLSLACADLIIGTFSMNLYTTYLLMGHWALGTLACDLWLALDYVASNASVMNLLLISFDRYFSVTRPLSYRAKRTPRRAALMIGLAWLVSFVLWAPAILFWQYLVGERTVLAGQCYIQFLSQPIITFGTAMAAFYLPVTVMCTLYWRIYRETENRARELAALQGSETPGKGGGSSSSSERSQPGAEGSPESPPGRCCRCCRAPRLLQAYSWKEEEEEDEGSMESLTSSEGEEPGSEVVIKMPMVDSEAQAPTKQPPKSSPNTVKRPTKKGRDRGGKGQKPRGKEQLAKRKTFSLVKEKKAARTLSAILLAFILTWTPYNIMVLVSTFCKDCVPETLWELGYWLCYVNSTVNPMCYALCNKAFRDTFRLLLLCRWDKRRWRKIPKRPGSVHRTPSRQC
Chain of Guanine nucleotide-binding protein G(i) subunit alpha-1 (Homo sapiens) (P63096 whole entry, looked up): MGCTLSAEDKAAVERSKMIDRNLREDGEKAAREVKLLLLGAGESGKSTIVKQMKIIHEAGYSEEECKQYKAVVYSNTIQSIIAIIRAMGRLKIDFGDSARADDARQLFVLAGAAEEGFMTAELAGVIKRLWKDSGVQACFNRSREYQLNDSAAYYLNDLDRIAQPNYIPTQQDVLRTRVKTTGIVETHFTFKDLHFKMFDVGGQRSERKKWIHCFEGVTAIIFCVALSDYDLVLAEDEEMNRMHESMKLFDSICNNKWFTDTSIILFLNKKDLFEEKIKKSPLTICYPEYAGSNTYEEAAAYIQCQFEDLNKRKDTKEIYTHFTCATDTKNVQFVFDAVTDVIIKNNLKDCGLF
Chain of Glucocorticoid receptor (Homo sapiens) (P04150 whole entry, looked up, the tested form may be a part): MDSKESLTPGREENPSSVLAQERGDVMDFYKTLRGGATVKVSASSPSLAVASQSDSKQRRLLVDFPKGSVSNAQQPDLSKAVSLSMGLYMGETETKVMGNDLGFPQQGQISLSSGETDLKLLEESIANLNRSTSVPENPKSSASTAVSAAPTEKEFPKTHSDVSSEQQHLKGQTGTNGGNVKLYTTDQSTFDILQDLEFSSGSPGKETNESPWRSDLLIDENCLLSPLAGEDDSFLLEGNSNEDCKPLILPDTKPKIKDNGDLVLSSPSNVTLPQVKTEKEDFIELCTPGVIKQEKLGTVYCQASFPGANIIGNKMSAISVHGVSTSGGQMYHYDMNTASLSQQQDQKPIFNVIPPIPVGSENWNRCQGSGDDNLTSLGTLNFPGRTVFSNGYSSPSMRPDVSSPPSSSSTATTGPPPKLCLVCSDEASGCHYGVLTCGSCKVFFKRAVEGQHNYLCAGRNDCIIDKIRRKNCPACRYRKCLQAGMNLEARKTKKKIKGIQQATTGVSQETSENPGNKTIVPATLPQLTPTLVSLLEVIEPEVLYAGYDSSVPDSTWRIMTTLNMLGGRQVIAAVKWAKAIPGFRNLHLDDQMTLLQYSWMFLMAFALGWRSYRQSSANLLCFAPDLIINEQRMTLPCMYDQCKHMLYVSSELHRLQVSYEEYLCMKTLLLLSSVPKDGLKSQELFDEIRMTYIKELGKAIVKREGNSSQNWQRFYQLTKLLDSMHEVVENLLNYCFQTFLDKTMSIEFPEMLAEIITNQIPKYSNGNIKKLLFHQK
Chain of Alpha-galactosidase A (Homo sapiens) (P06280 whole entry, looked up): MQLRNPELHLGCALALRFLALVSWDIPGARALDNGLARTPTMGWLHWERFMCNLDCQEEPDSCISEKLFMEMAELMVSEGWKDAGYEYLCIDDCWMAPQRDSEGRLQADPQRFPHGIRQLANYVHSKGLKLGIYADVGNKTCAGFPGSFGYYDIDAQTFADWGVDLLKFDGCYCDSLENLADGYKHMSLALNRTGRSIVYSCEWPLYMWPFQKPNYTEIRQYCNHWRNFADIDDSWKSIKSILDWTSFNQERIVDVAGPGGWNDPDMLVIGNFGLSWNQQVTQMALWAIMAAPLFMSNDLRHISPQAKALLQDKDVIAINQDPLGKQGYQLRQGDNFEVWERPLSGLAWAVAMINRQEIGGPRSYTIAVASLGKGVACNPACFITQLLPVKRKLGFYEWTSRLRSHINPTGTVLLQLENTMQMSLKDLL
Chain of Pyruvate kinase (Leishmania mexicana) (Q27686 2-499 E452W): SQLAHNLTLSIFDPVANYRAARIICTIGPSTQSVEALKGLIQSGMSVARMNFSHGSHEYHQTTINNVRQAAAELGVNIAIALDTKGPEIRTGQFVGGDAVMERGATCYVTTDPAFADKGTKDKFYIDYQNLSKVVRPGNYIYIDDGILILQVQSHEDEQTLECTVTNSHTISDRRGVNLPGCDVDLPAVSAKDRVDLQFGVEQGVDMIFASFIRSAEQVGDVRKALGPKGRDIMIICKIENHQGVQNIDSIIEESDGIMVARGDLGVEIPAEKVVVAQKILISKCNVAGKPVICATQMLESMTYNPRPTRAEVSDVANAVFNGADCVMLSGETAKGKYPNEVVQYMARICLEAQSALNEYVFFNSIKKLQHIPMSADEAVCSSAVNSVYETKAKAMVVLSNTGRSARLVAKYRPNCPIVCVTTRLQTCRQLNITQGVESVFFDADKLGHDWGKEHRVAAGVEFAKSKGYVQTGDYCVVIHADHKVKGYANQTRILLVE

O=C(O)CC[C@@H](NC(=O)c1ccccc1C(=O)O)C(=O)O
inactive: activity change, negative = inhibition [1] 10.1% [at 38 µM] | Potency [2] | activity change, negative = inhibition [3] 6.53% [at 38 µM] | activity, negative = inhibition [4] -11.8% [at 38 µM] | Potency [5] > 46 µM | Potency [6] > 46 µM | Potency [7] | Potency [8] | outcome [9] | outcome [10] | Potency [11] | outcome [12] | outcome [13] | Potency [14]

C[C@H](O)[C@H](O)[C@@H]1CNc2nc(N)[nH]c(=O)c2N1
inactive: activity change, negative = inhibition [1] 7.68% [at 38 µM] | Potency [2] | activity change, negative = inhibition [3] 7.39% [at 38 µM] | activity, negative = inhibition [4] 18.8% [at 38 µM] | Potency [5] > 46 µM | Potency [6] > 46 µM | Potency [7] | Potency [8] | outcome [9] | outcome [10] | Potency [15] | Potency [11] | outcome [16] | outcome [12] | outcome [13] | Potency [14]

CNC(=O)[C@@H]1O[C@@H](n2cnc3c(NCc4ccc(N)cc4)ncnc32)[C@@H](O)[C@H]1O
inactive: activity change, negative = inhibition [1] -7.83% [at 38 µM] | Potency [2] | activity change, negative = inhibition [3] 4.77% [at 38 µM] | activity, negative = inhibition [4] -2.42% [at 38 µM] | Potency [5] > 46 µM | Potency [6] > 46 µM | Potency [7] | Potency [8] | outcome [9] | Potency [17] | outcome [10] | Potency [15] | Potency [11] | outcome [12] | outcome [13] | Potency [14]
active: Potency [18] 12.6 µM

N#CCCn1c(=O)c(CCc2ccccc2)nc2cnc(Oc3ccccc3)nc21
inactive: activity change, negative = inhibition [1] -21% | activity change, negative = inhibition [3] -2.26% | activity, negative = inhibition [4] -14.5% | Potency [5] > 9.22 µM | Potency [6] > 46 µM | Potency [7] | Potency [8] | Potency [17]
active: Potency [2] 12.6 µM | Potency [19] 7.94 µM | Potency [20] 2.51 µM

CSC(N)=NCCC[C@@H](N)C(=O)O
active: Potency [22] 3.16 µM
inactive: activity change, negative = inhibition [1] 19.2% [at 38 µM] | Potency [2] | activity change, negative = inhibition [3] 6.92% [at 38 µM] | activity, negative = inhibition [4] 10.5% [at 38 µM] | Potency [5] > 46 µM | Potency [6] > 46 µM | Potency [7] | Potency [8] | outcome [9] | Potency [21] | Potency [11] | outcome [12] | outcome [13] | Potency [14]
